This note sets out measurements from PubChem BioAssay AID504847 (National Center for Advancing Translational Sciences (NCATS), 2011).

The whole screen tested about 400,000 compounds, of which about 3,700 (0.93%) were called active. About 3% were inconclusive and are not listed. The call rests on the fitted dose curve; in most records, active means well fitted inhibition curve with a large enough effect; inconclusive means small, poorly fitted or top-dose-only effect, or another doubt; inactive means no such curve, though single readings can be large or run the other way. What follows is part of a selection rich in actives, with near analogues and random picks from the rest.
On the % scale 0 is the no-effect control and ±100 the full control effect; potency means the concentration at half of the fitted maximal effect.

Vitamin D3 receptor (Homo sapiens), sequence (P11473 whole entry, looked up): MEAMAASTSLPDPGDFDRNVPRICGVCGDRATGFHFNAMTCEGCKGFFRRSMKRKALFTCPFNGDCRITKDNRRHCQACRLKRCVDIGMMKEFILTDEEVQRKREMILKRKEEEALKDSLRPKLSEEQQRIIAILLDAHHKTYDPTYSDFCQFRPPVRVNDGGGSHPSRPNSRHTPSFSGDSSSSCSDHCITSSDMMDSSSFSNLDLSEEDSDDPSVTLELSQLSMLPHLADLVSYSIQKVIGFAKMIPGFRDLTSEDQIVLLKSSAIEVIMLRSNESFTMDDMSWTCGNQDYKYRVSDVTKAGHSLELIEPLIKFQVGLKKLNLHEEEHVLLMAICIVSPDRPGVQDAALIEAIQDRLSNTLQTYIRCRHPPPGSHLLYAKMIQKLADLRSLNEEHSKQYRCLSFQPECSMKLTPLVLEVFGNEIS

The target of this test is Vitamin D3 receptor (Homo sapiens) (UniProt P11473). Description: Inhibitors of the vitamin D receptor (VDR): qHTS. The settings on record: VDR-SRC2-3 peptide fluorescence polarization, 2 h; max response, negative = inhibition: active compounds read low. In outline:
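Fluorescence polarization assay of small-molecule disruption of VDR binding to coregulator peptide SRC2-3. Compounds and controls pin-transferred, then read after 2 h incubation at ambient room temperature.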
In the case of `CCCS(=O)(=O)N1CCC(CCOc2ccccc2)(C(=O)OCC)CC1`, the max response, negative = inhibition was -9.73% (inactive).

Turning to `CCOC(=O)C1=NOC(Cn2cc(C(C)=O)c(=O)[nH]c2=O)C1` (stereo unspecified), the max response, negative = inhibition was 1.11% (inactive).

Take `FCOC(C(F)(F)F)C(F)(F)F`: the max response, negative = inhibition was 1.95% (inactive).

In the case of `O=C1C(c2ccccn2)=[N+]([O-])c2ccccc21`, the Potency was 12.6 µM (active).

`CCOC(=O)C1CCN(C(=O)Nc2ccc(Cl)cc2)CC1`: the max response, negative = inhibition is 6.67% (inactive).

As for `Cc1ccc(C(=O)N2CCCC2)c(F)c1F`, the Potency is 44.7 µM (active).

As for `COc1ccc(C2(C#N)CCC(C(=O)O)CC2)cc1OC1CCCC1` (stereo unspecified), the max response, negative = inhibition is 5.35% (inactive).

Consider `CC1CCN(c2nc3ccc(C(=O)N4CCN(c5ccccc5)CC4)cc3s2)CC1`, for which the max response, negative = inhibition was 19.1% (inactive).

On to `O=C(NCCc1ccc(Cl)cc1)c1ccc2c(c1)N(Cc1ccc(F)cc1)C(=O)CS2`, for which the max response, negative = inhibition is -1.91% (inactive).

On to `CCOc1ccc(Nc2c(S(=O)(=O)c3ccccc3)cnc3ccccc23)cc1`, for which the max response, negative = inhibition is -2.09% (inactive).

Consider `Cc1cccn2c(=O)c(/C=C(\C#N)C(N)=O)c(N3CCCCCC3)nc12`, for which the max response, negative = inhibition was -6.66% (inactive).

With `c1ccc2c(CNn3cnnc3)cccc2c1`, the max response, negative = inhibition was -17.7% (inactive).

`N#Cc1ccccc1Cn1cnc2nc3c(cc2c1=O)CCCC3`: the max response, negative = inhibition is -2.58% (inactive).

For the molecule `Cc1ccc(SCC(=O)N2CCN(c3ccc(F)cc3)CC2)cc1`, the max response, negative = inhibition is 9.21% (inactive).

With `C#CC(C)(CC)NC(=O)Cn1nnc(-c2ccc(OCc3c(F)cccc3Cl)cc2)n1` (stereo unspecified), the max response, negative = inhibition was 15.5% (inactive).

`CCOc1cc(C(=S)N2CCOCC2)ccc1O`: the Potency was 79.4 µM (active).

On to `CC(CNC(=O)Cn1cnc2c(OCc3ccccc3)ncnc21)c1ccccc1` (stereo unspecified), for which the max response, negative = inhibition is -7.14% (inactive).

Take `Cc1cc(C)c(-c2n[nH]c3c2C(c2ccccc2F)N(CCO)C3=O)c(O)c1` (stereo unspecified): the max response, negative = inhibition is 7.23% (inactive).

With `C=CCOc1ccc(/C=N/NC(=O)C(C)Sc2ccccn2)cc1OCC` (stereo unspecified), the max response, negative = inhibition was -3.04% (inactive).

Take `Cc1cccc(Nc2cc(C)nc(-n3nc(C)cc3C)n2)c1`: the max response, negative = inhibition was 8.15% (inactive).

`O=C(O)[C@@H](S)[C@H](S)C(=O)O`: the Potency is 17.8 µM (active).

Take `COc1ccc(OC)c(-n2c(-c3ccn[nH]3)n[nH]c2=S)c1`: the max response, negative = inhibition is -3.11% (inactive).

Consider `CCc1ccc(NC(=O)CN2CCSc3ccc(S(=O)(=O)N4CCCC4)cc32)cc1`, for which the max response, negative = inhibition was 9.86% (inactive).

For `CCC(CC)c1nnc(NC(=O)C2CCN(C(=O)c3ccco3)CC2)s1`, the Potency is 89.1 µM (active).

As to `Cc1cc(C)nc(NS(=O)(=O)c2ccc(NC(=O)c3cc(=O)c4ccc(C)c(C)c4o3)cc2)n1`, the max response, negative = inhibition was 19.7% (inactive).

As to `Cc1ccccc1NC(=O)c1c(NC(=O)c2ccccc2F)sc2c1CCC(C)C2` (stereo unspecified), the max response, negative = inhibition was -12.5% (inactive).

`Cc1cccc(C(CC(=O)NCC2(c3ccccc3)CCCC2)c2ccccc2)c1O` (stereo unspecified): the max response, negative = inhibition is -3.18% (inactive).

As to `CC(=O)c1ccc(NS(=O)(=O)c2ccc(-c3cc(C)no3)s2)cc1`, the max response, negative = inhibition was -0.0795% (inactive).

As for `COc1ccccc1CNC(=O)c1ccc(-n2c(C)cc3c2CCCC3)cc1`, the max response, negative = inhibition was 13.6% (inactive).

As to `O=C(c1ccc2c(c1)C(=O)N(c1ccc(Cl)cc1)C2=O)N1CCN(c2ccccn2)CC1`, the max response, negative = inhibition is -2.28% (inactive).

In the case of `CCN(CC)C(=O)CSc1nc2cc3c(cc2c(=O)n1CCCC(=O)NCc1ccc2c(c1)OCO2)OCO3`, the max response, negative = inhibition was 4.85% (inactive).

Turning to `Cc1cccn2c(=O)c(C(=O)NC(C)c3ccccc3)cnc12` (stereo unspecified), the max response, negative = inhibition is -16% (inactive).

For the molecule `CCOc1ccc(NC(=O)c2c(NCc3cccc(OC)c3OC)sc3c2CCC3)cc1`, the max response, negative = inhibition is -0.323% (inactive).

In the case of `CCOC(=O)/C=C/c1ccc(C(F)(F)F)cc1S(=O)(=O)NC(C)(C)C`, the Potency is 79.4 µM (active).

Regarding `CCOC(=O)Cc1csc(NC(=O)CSc2nc(C)cc(=O)[nH]2)n1`, the Potency is 44.7 µM (active).

Regarding `O=C(Nc1ccccc1Cl)N1CCC(CN2CCCCC2)CC1`, the max response, negative = inhibition is 4.52% (inactive).

For the molecule `Cc1ccc(C(=O)NC(=S)NCc2cccnc2)cc1`, the max response, negative = inhibition was -6.42% (inactive).

Take `COc1cc(Nc2nc(-c3ccc(OC)c(OC)c3)nc3ccccc23)cc(OC)c1`: the max response, negative = inhibition was 19% (inactive).

`CC(C)c1ccc(NC(=S)NNc2ccc(Cl)c(C(=O)O)c2)cc1`: the Potency was 39.8 µM (active).

As for `CC(=O)OC1CCC2(O)CC1(C)CCC1C2CC1(C)C` (stereo unspecified), the max response, negative = inhibition is -16.3% (inactive).

In the case of `COC1=CC(=O)OC(c2ccc(OC)cc2)C1` (stereo unspecified), the max response, negative = inhibition is 6.19% (inactive).

`O=C(/C=C/NNC(=O)c1cccc(Br)c1)c1ccccc1`: the max response, negative = inhibition was 0% (inactive).

Regarding `COc1ccccc1OCCC(=O)OCC(=O)NCc1ccccc1`, the max response, negative = inhibition is -14.2% (inactive).

In the case of `O=C(Cn1c(=O)n(-c2ccc(F)cc2)c(=O)c2sc3ccccc3c21)NC1CCCC1`, the max response, negative = inhibition is 8.11% (inactive).

On to `CCC(=O)N1CCc2cc(S(=O)(=O)NC(C(=O)NCCc3ccc(C)cc3)C(C)C)ccc21` (stereo unspecified), for which the max response, negative = inhibition is -2.72% (inactive).

As for `COc1ccc(NC(=O)c2ccco2)cc1NC(=O)COc1ccc(C)c(C)c1`, the max response, negative = inhibition is 5.81% (inactive).

In the case of `CCCCn1c(=O)c2oc3ccccc3c2n(CC(=O)Nc2ccccc2OC)c1=O`, the max response, negative = inhibition was 4.96% (inactive).

Take `CC(C)c1ccc(C2CC(=O)N3CN(C4CCCCC4)CSC3=C2C#N)cc1` (stereo unspecified): the Potency is 14.1 µM (active).

Turning to `COC(=O)c1cccc(NC(=O)c2cccc(N3C(=O)CCC3=O)c2)c1`, the max response, negative = inhibition was -2.51% (inactive).

For the molecule `Cc1nc([N+](=O)[O-])nn1C12CC3CC(CC(Br)(C3)C1)C2`, the Potency is 20 µM (active).

For `COc1ccc(-n2c(SC)nc(O)cc2=O)cc1`, the max response, negative = inhibition was -7.87% (inactive).

As for `CCC(=O)N1N=C(c2ccc(OC)cc2)CC1c1cn(-c2ccccc2)nc1-c1cccs1` (stereo unspecified), the max response, negative = inhibition is -4.57% (inactive).

With `O=C(c1ccc2c(=O)n(Cc3ccco3)c(=S)[nH]c2c1)N1CCCC1`, the max response, negative = inhibition is -15.6% (inactive).

As for `O=S(=O)(c1ccccc1)c1nc(-c2ccc(Cl)cc2Cl)oc1N1CCCCC1`, the max response, negative = inhibition was 1.4% (inactive).

With `Cc1c(Cl)cccc1-c1ccc(CNCCCSc2nnnn2C)o1`, the max response, negative = inhibition is 17.5% (inactive).

As for `CCc1nnc(NC(=O)C2CC(=O)N(c3ccc4c(c3)OCCO4)C2)s1` (stereo unspecified), the Potency is 56.2 µM (active).

In the case of `CCOc1cc(CNC(=O)c2sc3ncnc(N(C)C4CCCCC4)c3c2C)ccc1OC`, the max response, negative = inhibition was 5.17% (inactive).

For `CSc1nc(C)cc(SC(C(C)=O)C(=O)Nc2ccccc2)n1` (stereo unspecified), the Potency was 79.4 µM (active).

Turning to `CCOc1ccc(NC(=O)C2CCN(S(=O)(=O)c3cc(-c4noc(C)n4)ccc3C)CC2)cc1`, the max response, negative = inhibition was 15.5% (inactive).

For `Clc1cccc(-n2ncc3c(NCCc4ccccc4)ncnc32)c1`, the max response, negative = inhibition was 2.94% (inactive).

Turning to `Cc1ccc(C(=O)Nc2c(C(=O)NC(C)(C)C)oc3ccccc23)cc1`, the max response, negative = inhibition was 12.7% (inactive).

`O=C1C(Cl)=C(Oc2ccccc2)C(=O)c2ccccc21`: the Potency is 7.08 µM (active).

Regarding `Cc1ccccc1CSc1nc2c([nH]c3ccccc32)c(=O)n1C`, the max response, negative = inhibition is 2.18% (inactive).

With `COc1cc(C(=O)N2CCC(c3ccncc3)CC2)cc(OC)c1OC`, the max response, negative = inhibition is 6.52% (inactive).

As for `COc1ccc(CNC(=O)C2=Cc3cccc(OC)c3OC2)cc1OC`, the max response, negative = inhibition was -2.19% (inactive).

Turning to `CCOc1ccccc1NC(=O)C1=C(C)Nc2ncnn2C1c1ccc(NC(C)=O)cc1` (stereo unspecified), the max response, negative = inhibition is 6.42% (inactive).

`COc1cc(C(=O)Nc2ccc(-n3c(C)nc4ccccc4c3=O)cc2)cc(OC)c1OC`: the max response, negative = inhibition is -3.22% (inactive).

In the case of `O=C(NNC(=O)c1ccccc1O)c1ccccc1O`, the max response, negative = inhibition was 10.5% (inactive).

For the molecule `Cc1ccc(Sc2cc(C(=O)c3ccccc3C(=O)O)ccc2[N+](=O)[O-])cc1`, the max response, negative = inhibition is -16.9% (inactive).

Turning to `CN(C(=O)CSc1nc2ccc(NC(=O)COc3ccccc3)cc2s1)c1ccccc1`, the max response, negative = inhibition was 3.21% (inactive).

Consider `Cc1ccc(NC(=O)CSc2nc3c([nH]c4ccccc43)c(=O)n2-c2ccccc2)cc1Cl`, for which the max response, negative = inhibition is 5.44% (inactive).

`CC(=O)c1cc(-c2ccccc2)[nH]c1N1CCCC1`: the max response, negative = inhibition was 0% (inactive).

Consider `CCOc1cc(-c2nnc(SCC(=O)NC3CCCCC3)nc2-c2ccc(OC)c(OCC)c2)ccc1OC`, for which the max response, negative = inhibition is 15.8% (inactive).

On to `Cc1ccc(C(=O)Nc2ccc(OCc3cc(=O)n4c(C)csc4n3)cc2)cc1`, for which the max response, negative = inhibition was -1.83% (inactive).

Regarding `COCCNC(=O)Nc1ccc2nc(-c3ccco3)c(-c3ccco3)nc2c1`, the Potency is 79.4 µM (active).

As for `C=CC(=O)c1ccc2ccccc2c1`, the Potency was 1.78 µM (active).

As for `CCOC(=O)C1=NO[C@@]2(C=C(Br)C(=O)[C@H]3O[C@H]32)C1`, the Potency was 11.2 µM (active).

Take `O=C(NCC1COc2ccccc2O1)C1(c2ccccc2)CCCC1` (stereo unspecified): the max response, negative = inhibition is -20% (inactive).

In the case of `CCCCCn1c(CCCNC(=O)c2ccccc2OC)nc2ccccc21`, the max response, negative = inhibition is 10.5% (inactive).

As for `Cc1ccc(O)c(NC(=O)CCS(=O)(=O)c2nc(-c3ccc4c(c3)OCO4)cc(C(F)(F)F)n2)c1`, the Potency was 50.1 µM (active).

For the molecule `O=C(CN1CCSc2ccccc21)N1CCN(c2ccccc2)CC1`, the max response, negative = inhibition was 16.3% (inactive).

Turning to `COc1ccccc1N1CCN(/N=C/c2ccc(O)cc2O)CC1`, the max response, negative = inhibition is -16.7% (inactive).

On to `C=C(C(C)=O)C(O)c1cccs1` (stereo unspecified), for which the max response, negative = inhibition was -7.76% (inactive).

`Cc1cc(-c2ccc(C)c(S(=O)(=O)N3c4ccccc4CC3C)c2)on1` (stereo unspecified): the max response, negative = inhibition was 9.78% (inactive).

With `COc1ccc(-c2nc(CN3CCC(C(=O)NCc4ccccc4)CC3)c(C)o2)cc1OC`, the max response, negative = inhibition is -18.6% (inactive).

For `Cc1cccc(C(=O)N2CCc3cc(CNC(=O)Cc4ccc(F)cc4)ccc32)c1`, the max response, negative = inhibition is 6.68% (inactive).
